Experimental data as given in PubChem BioAssay AID720513 (Broad Institute, 2013).
The whole screen tested about 2,100 compounds, of which about 480 (23%) were called active. Inconclusive results (about 5%) are left out.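 How the source made its calls: active means fitted curve reaches 40% activation at or below the top valid concentration, in every replicate test; inconclusive means replicate tests disagree on the call; inactive means the rest, including activity in the opposite direction.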 These entries were drawn from the full list. Entries with a potency or affinity are not part of this list.

Assay: PGC1a acetylation increase, cellular AlphaLISA – cell-based, cherry-picked samples, set 6, dose response (AID 720513);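 further: cells made to overexpress flag tagged PGC1a plus GCN5 acetyltransferase by viral infection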
Conditions: U2OS PGC1a acetylation AlphaLISA, overnight, 0 = neutral, -100 = inhibitor control; series mostly up to 19.5 µM

outcome, inactive:
C[C@H]1CN([C@@H](C)CO)C(=O)c2cc(C3=CCCC3)cnc2O[C@@H]1CN(C)C(=O)c1cccnc1, Cc1ccccc1S(=O)(=O)N[C@H]1CC[C@H](CCn2cc(Cc3ccccc3)nn2)O[C@@H]1CO, COc1ccccc1C#Cc1ccc2c(c1)O[C@@H](CN(C)Cc1cccnc1)[C@H](C)CN([C@@H](C)CO)S2(=O)=O, CO[C@H]1CN(C)C(=O)c2cc(NS(=O)(=O)c3cn(C)cn3)ccc2OC[C@@H](C)NC[C@H]1C, CCCCN(c1ccccc1)c1ncnc(N)c1[N+](=O)[O-], COC(=O)c1cccc(NC(=O)CSc2nnc(C)n2C)c1, COc1ccccc1Nc1nc(NCCC(C)C)nc(N)c1[N+](=O)[O-], Cn1nnnc1Sc1ncnc2scc(-c3cccc(S(C)(=O)=O)c3)c12, Cc1ccc(C)c(S(=O)(=O)N(C(=O)c2ccncc2)c2ccc(OC(=O)c3ccncc3)cc2)c1, C=CCNC(=O)c1cnn(-c2ccccc2)c1-c1ccccc1, CO[C@@H]1CN(C)C(=O)c2ccc(NC(C)=O)cc2OC[C@@H](C)N(C(=O)Cc2cccnc2)C[C@@H]1C, O=C(Cn1ncc(Cl)c(Cl)c1=O)NCC1CCCCC1, C[C@@H]1CN([C@H](C)CO)C(=O)Cc2cc(NC(=O)CCC(F)(F)F)ccc2O[C@H]1CN(C)S(C)(=O)=O, CCOC(=O)C1=C(Nc2ccccc2)OCC1=O, O=C(NCc1cccnc1)/C(=C/c1ccc(-c2ccc(Cl)cc2)o1)S(=O)(=O)c1ccccc1, CC1=CCC2C(=O)N(c3cccc(C(=O)NCc4ccccc4)c3)C(=O)C2C1 (configuration not stated), Cc1ccc(S(=O)(=O)Nc2cccc3c2O[C@H](CN(C)Cc2ccc(Cl)c(Cl)c2)[C@@H](C)CN([C@@H](C)CO)C3=O)cc1, CN(C)c1nc(SCCOC(=O)COc2ccc(Cl)cc2Cl)nc(N(C)C)n1, CCCc1cc(=O)oc2cc(C)cc(O)c12, CC(=O)Nc1ccc2c(CSc3nncs3)cc(=O)oc2c1, COC(=O)[C@]1(Cc2ccccc2)N=C(c2ccc(OCCCO)cc2)O[C@@H]1c1ccccc1CN=[N+]=[N-], O=[N+]([O-])c1cc(F)c2cccnc2c1O, Cc1ccc2[nH]c3ccccc3c(=O)c2c1, CCN(CC(=O)Nc1ccccc1C(F)(F)F)C(=O)CCSc1ccc(F)cc1, O=C(NCc1cccnc1)C1CC(=O)N(C2CCCCC2)C1 (configuration not stated), O=C(CCNNC(=O)c1ccncc1)NCc1ccccc1, O=C(NCc1cccnc1)/C(=C\c1ccc(-c2ccc(Cl)c(Cl)c2)o1)S(=O)(=O)c1ccccc1, O=C(NCc1cccnc1)/C(=C\c1ccc(-c2cccc(Cl)c2)o1)S(=O)(=O)c1ccccc1, O=C(Cc1ccccn1)NCC[C@H]1CC[C@@H](NC(=O)Nc2ccc(C(F)(F)F)cc2)[C@@H](CO)O1, O=C(NC1=NCCS1)C1CC(=O)N(c2ccccc2)C1 (configuration not stated), O=C(Nc1cccc2[nH]ncc12)c1ccc(F)cc1, O=C(C[C@@H]1CC[C@@H](NC(=O)C2CCC2)[C@H](CO)O1)NCC1CC1, CCC(=O)Nc1ccc(C(=O)COC(=O)c2sc(C)nc2C)cc1, CC(C)C[C@H]1CNC(=S)N1CC1CCCN1C[C@H](Cc1ccccc1)N1C[C@H](Cc2ccc(O)cc2)N(CC2CCCCCC2)C1=S (some centres not stated), CC(N=C1NS(=O)(=O)c2ccccc21)C(=O)NCCCc1ccccc1 (configuration not stated), CCOc1ccc2nc(NCCNC(=O)Nc3ccccc3)c(C#N)cc2c1, Cc1ccccc1OCC(O)CNC1CCC(NCC(O)COc2ccccc2C)CC1 (configuration not stated), C[C@H](CO)N1C[C@H](C)[C@H](CN(C)C(=O)CN(C)C)Oc2cc(-c3cncnc3)ccc2S1(=O)=O, CCN1CCN(Cc2ccc(NC(=O)c3cc(NC(=O)c4cncc(-c5ccc(C#N)cc5)c4)cc(OC)c3)cc2C(F)(F)F)CC1, COc1ccc(OCCc2nnc(N)s2)cc1, CN(NC(=O)c1ccccc1F)c1nc(C(F)(F)F)nc2ccccc12, C[C@@H](C(=O)Nc1nc2ccc(F)cc2s1)N1C(=O)C2CC=CCC2C1=O (some centres not stated), C[C@@H]1CN([C@H](C)CO)S(=O)(=O)c2ccc(C#CC3CCCC3)cc2O[C@H]1CN(C)C, O=C(NCC1CC1)Nc1ccccc1F, C/C=C/c1ccc2c(c1)O[C@@H](CN(C)C(=O)NC(C)C)[C@H](C)CN([C@H](C)CO)S2(=O)=O, COc1cccc(-c2ccc(C3[C@@H]4CN(Cc5cccc(F)c5)C[C@H]3N4)cc2)c1 (some centres not stated), COc1ccc(-c2ccc(C3[C@@H]4CN(Cc5ccccn5)C[C@H]3N4)cc2)cc1 (some centres not stated), Cc1cccc(-c2ccc(C3[C@@H]4CN(Cc5cccc(F)c5)C[C@H]3N4)cc2)c1 (some centres not stated), Fc1ccc(-c2ccc(C3[C@@H]4CN(Cc5ccccc5)C[C@H]3N4)cc2)cc1 (some centres not stated), COc1ccccc1CN1C[C@@H]2N[C@H](C1)C2c1ccc(-c2ccccc2)cc1 (some centres not stated), Fc1cccc(CN2C[C@@H]3N[C@H](C2)C3c2ccc(-c3ccccc3)cc2)c1 (some centres not stated), COc1cc(CN2C[C@@H]3N[C@H](C2)C3c2ccc(-c3cccc(OC)c3)cc2)cc(OC)c1 (some centres not stated), CC1CN(C(=O)COC(=O)[C@@H]2CC(O)CN2S(=O)(=O)c2ccc3c(c2)OCCO3)CC(C)O1 (some centres not stated), CCn1c(C)c(C)c2cc(C(=O)NCCN3CCOCC3)ccc21, CN1C(C(=O)Nc2ccccn2)=C(O)c2sc(Cl)cc2S1(=O)=O, CO[C@H]1CN(C)C(=O)c2cc(NS(C)(=O)=O)ccc2OC[C@H](C)N(C(=O)NC(C)C)C[C@H]1C, C[C@@H]1CN([C@@H](C)CO)S(=O)(=O)c2ccc(C#CC3CCCCC3)cc2O[C@H]1CN(C)Cc1cccnc1, CN1CCN2c3ncccc3Cc3ccccc3[C@@H]2C1, Fc1ccc(/C=C2\CCCC3=C2Nc2ncnn2C3c2ccc(F)cc2)cc1 (configuration not stated), CC(C)(C)NS(=O)(=O)c1ccc(CCC(=O)N2CCOCC2)cc1, CCC(=O)N[C@H]1CC[C@H](CCNC(=O)Nc2ccc(C(F)(F)F)cc2)O[C@H]1CO, COc1cc(CN2C[C@@H]3N[C@H](C2)C3c2ccc(-c3ccccc3C)cc2)cc(OC)c1 (some centres not stated), COc1cccc(CN2C[C@@H]3N[C@H](C2)C3c2ccc(-c3ccccc3OC)cc2)c1 (some centres not stated), CC(C)c1ccc(-c2nnn(CC(=O)N3CCCCC3)n2)cc1, Cc1ccc(S(=O)(=O)N2CCCC2)cc1C(=O)O, CN(C)CCCN(C(=O)CCOc1ccccc1)c1nc2ccc(F)cc2s1, CC(C)CC#Cc1cnc2c(c1)C(=O)N([C@@H](C)CO)C[C@@H](C)[C@H](CN(C)C(=O)c1ccccc1)O2, C[C@@H]1CN([C@@H](C)CO)C(=O)c2c(c3ccccc3n2C)-c2ccccc2CO[C@H]1CN(C)S(=O)(=O)c1ccsc1, CC(C)[C@H](C)NC(=O)N(C)C[C@@H]1OCc2ccccc2-c2ccccc2C(=O)N([C@@H](C)CO)C[C@H]1C, CC(C)NC(=O)N(C)C[C@H]1Oc2c(NS(=O)(=O)c3cn(C)cn3)cccc2C(=O)N([C@@H](C)CO)C[C@@H]1C, CCN(C(=O)COC(=O)/C=C/c1cccc(Cl)c1)c1c(N)n(Cc2ccccc2)c(=O)[nH]c1=O, Clc1ccccc1OCCCCN1CCCC1, CO[C@H]1CN(C)C(=O)c2cc(NS(C)(=O)=O)ccc2OC[C@@H](C)N(C(=O)CC2CC2)C[C@H]1C, CCOC(=O)CSc1nccc(N(C)C)c1C#N, O=C(OCc1cnc(Cl)s1)c1cccs1, CC(NCc1cccs1)C(=O)NC1CCCCC1 (configuration not stated), CO[C@@H]1CN(C)C(=O)c2ccc(NC(=O)c3ccc(Oc4ccccc4)cc3)cc2OC[C@@H](C)N(C(C)=O)C[C@H]1C, COc1ccc(S(=O)(=O)N(C)C[C@H]2Oc3ccc(NC(=O)CCN4CCOCC4)cc3C(=O)N([C@@H](C)CO)C[C@@H]2C)cc1, CSCC[C@H](NC(=O)c1ccc(Br)o1)c1nnc2ccccn12, O=C(Nc1ccc([N+](=O)[O-])cn1)c1ccc(Br)o1, CC(=O)N(C)C[C@@H]1Oc2cc(-c3ccc(F)cc3)ccc2S(=O)(=O)N([C@H](C)CO)C[C@H]1C, C[C@@H]1CN([C@@H](C)CO)C(=O)c2cccc(NC(=O)C3CCCCC3)c2O[C@@H]1CN(C)CC1CCCCC1, COc1cc(NC(=O)c2[nH]cnc2C(N)=O)cc(C(=O)Nc2cccc(C(F)(F)F)c2)c1, O=C(Nc1cccc(Cl)c1)c1cncn1-c1ccc(F)cc1, COc1cnc(-c2ccccn2)nc1Sc1ccc(C)cc1, CCOC(=O)C1(Cc2cccc(Cl)c2)CCCN(C(=O)c2cccnc2)C1 (configuration not stated), C[C@H]1CN([C@@H](C)CO)C(=O)c2cc(-c3cncnc3)cnc2O[C@@H]1CN(C)C(=O)c1cccc(F)c1, C[C@H]1CN([C@@H](C)CO)C(=O)CCCn2nncc2CO[C@@H]1CN(C)C(=O)c1ccc(N2CCN(C)CC2)cc1, C[C@H]1CN([C@@H](C)CO)C(=O)c2cc(C#Cc3ccc(F)cc3)cnc2O[C@@H]1CN(C)C(=O)Nc1ccc(F)cc1, C[C@H]1CCCCO[C@@H](CN(C)C(=O)c2ccccc2)[C@@H](C)CN([C@@H](C)CO)C(=O)c2cc(NC(=O)Nc3ccc(F)cc3)ccc2O1, C[C@@H]1CN([C@H](C)CO)C(=O)c2cccc(NC(=O)c3nc4ccccc4s3)c2O[C@@H]1CN(C)C(=O)Nc1ccc(F)cc1, C[C@@H]1CN([C@@H](C)CO)C(=O)c2cc(NS(C)(=O)=O)ccc2O[C@@H](C)CCCCO[C@H]1CN(C)C(=O)Nc1ccc(F)cc1
